Assay results taken from PubChem BioAssay AID1778 (Sanford-Burnham Center for Chemical Genomics, 2009).
Values joined by “and” are separate entries in the source; they are usually repeats but may differ in a detail not shown here. Identical values can stand only once. Hit rate of the full screen: of about 290,000 compounds, about 260 (0.09%) were called active. This is one part of a sample in which actives are shown more often than they occur. Rule as the data show it: active = inhibition above about 50%; inactive = the rest. Potency and affinity values are given separately.

These compounds were tested against Kappa-type opioid receptor (Homo sapiens) (UniProt P41145) (assay: KOR antagonists, beta-arrestin recruitment, cell-based, luminescence, uHTS (AID 1778)). Conditions: antagonist mode, stronger effect = higher value; at 10 µM unless noted.
Kappa-type opioid receptor (Homo sapiens), sequence (P41145 whole entry, looked up): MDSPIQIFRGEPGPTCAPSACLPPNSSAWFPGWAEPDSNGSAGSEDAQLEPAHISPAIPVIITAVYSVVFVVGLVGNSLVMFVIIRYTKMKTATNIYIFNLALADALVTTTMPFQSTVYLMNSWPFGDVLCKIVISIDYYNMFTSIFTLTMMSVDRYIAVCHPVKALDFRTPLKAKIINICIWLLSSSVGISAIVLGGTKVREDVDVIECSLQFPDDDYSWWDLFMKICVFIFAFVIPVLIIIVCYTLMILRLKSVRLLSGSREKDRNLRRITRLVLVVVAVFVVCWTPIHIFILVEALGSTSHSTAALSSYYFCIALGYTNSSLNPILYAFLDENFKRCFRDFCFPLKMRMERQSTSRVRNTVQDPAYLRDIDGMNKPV

SMILES | inhibition
CC1(C)CNC(=O)CC(C)(C)N1O | 8.7% (inactive)
Cc1cccc(N=Nc2ccc(O)c3ncccc23)c1 | 45.9% (inactive)
O=C(Nc1cccc(C(=O)O)c1)/C(=C\c1ccccc1)NC(=O)c1cccc2ccccc12 | -20.3% [at 20 µM] (inactive)
COc1cc2c(cc1OC)CN(C(=O)CCNS(=O)(=O)c1ccccc1F)CC2 | 5.3% (inactive)
COc1cc(/C=C/c2ccc3cccc(O)c3n2)cc(Br)c1OC | -20% (inactive)
Cc1c(NCc2cc(Cl)cc(Cl)c2O)c(=O)n(-c2ccccc2)n1C | 22.8% (inactive)
COc1ccc(/C=C/c2ccc3cccc(O)c3n2)cc1Br | -9.3% (inactive)
COc1ccc(NC(=O)/C(Cl)=C(/Cl)S(=O)(=O)Cc2ccc(C)cc2)cn1 | 47.9% (inactive)
COc1ccc(CC(=O)Nc2ccc(C(C)=O)cc2)cc1 | -81.9% [at 20 µM] (inactive)
COc1cc(NS(=O)(=O)c2ccc(C)cc2)c2ncccc2c1 | 7.9% (inactive)
NNC(=O)c1cc(-c2cccs2)nc2ccccc12 | 40.8% (inactive)
Cc1ccc(C(=O)Nc2ccccc2Sc2ccccc2)cc1 | 5.8% (inactive)
c1cnc2c(c1)ccc1cccnc12 | -30.1% (inactive) and 19.4% (inactive)
CC1=NN(c2ccccc2)C(=O)/C1=C/N(C)C | 3.4% (inactive)
Clc1cc2cccnc2c2ccccc12 | 1.4% (inactive)
CCOc1ccc(NC(=O)N2CC=C(n3c(=O)[nH]c4ccccc43)CC2)cc1 | 35.6% (inactive)
O=C(NC1CC2CCCC(C1)N2Cc1ccccc1)c1cccc(F)c1 (centres undefined) | 34.5% (inactive)
Cc1cc(C)nc(-n2nc(C)cc2Nc2ccccc2)n1 | -25% (inactive)
Cc1nc(SCC(=O)N2CCOCC2)c2c(C)c(C)sc2n1 | -32.1% (inactive)
CC(=O)N(C1CC(C)C(C#N)(C#N)C1(C#N)C#N)N(C)C (centres undefined) | 17.9% [at 20 µM] (inactive)
O=S1(=O)NC(=NCCc2ccccn2)c2ccccc21 | 20.9% (inactive)
OCC1(Cc2cccc(Cl)c2)CCCN(Cc2sc(N3CCCC3)nc2Cl)C1 (centres undefined) | -39.6% [at 20 µM] (inactive)
Cc1cc(C)cc(Nc2nc3c(S(=O)(=O)c4ccccc4)nnn3c3ccccc23)c1 | -17.6% (inactive)
c1cncc(-c2cn(C[C@H]3CC[C@@H]([C@@H]4CC[C@H](Cn5cc(-c6cccnc6)nn5)O4)O3)nn2)c1 | -10.8% [at 20 µM] (inactive)

SMILES | inhibition
CC1CCCCN1C(=O)COc1ccccc1F (centres undefined) | -32.6% [at 20 µM] (inactive)
CCC(=O)NC1CC2CCCC(C1)N2Cc1ccc(C)cc1 (centres undefined) | 2.1% (inactive)
O=S(=O)(Nc1cccc2cccnc12)c1ccccc1 | 99.6% (active)
Oc1ccc(N=Nc2c(O)ccc3ccccc23)cc1 | 32% (inactive)
C/C(=N\Nc1nc2ccccc2[nH]1)c1ccccn1 | 91.3% (active)
COCCOC(=O)c1[nH]c2c(c1C)C(=O)CC(c1ccc(OC)c(OC)c1)C2 (centres undefined) | -5.3% (inactive)
CSc1oc(-c2ccccc2)nc1S(=O)(=O)c1ccc(F)cc1 | -25.9% (inactive)
COc1ccccc1N1CCN(Cc2ccc(O)c3ncccc23)CC1 | -12.2% (inactive)
Cc1ccc(COC(=O)c2nn(C)c(=O)c3ccccc23)cc1 | -20% (inactive)
N#CC(C#N)=C1C=CC=CN1/C(=C\c1ccccc1)C(=O)c1cccs1 | -1% (inactive)
CCOC(=O)N1CCN(C(=O)CNC(=O)c2ccc(Br)o2)CC1 | 3.7% [at 20 µM] (inactive)
CC1=C(C#N)C(NC(=O)c2ccco2)(C(F)(F)F)C(=O)N1 (centres undefined) | 9.4% (inactive)
CN1/C(=C\C=C2/C(=O)Oc3ccccc3C2=O)C(C)(C)c2ccccc21 | -18.4% (inactive)
COc1ccc(C2=NN(C(=O)c3cccs3)C(c3ccccc3OC)C2)cc1OC (centres undefined) | 3.2% (inactive)
CSCCNC(=O)c1ccc(OC2CCN(S(=O)(=O)N(C)C)CC2)cc1 | 11.7% [at 20 µM] (inactive)
O=C(Nc1nc2ccc(F)cc2s1)c1cccs1 | -4.2% (inactive)
Nc1c2c(nc3sc4c(c13)CCCC4)-c1ccccc1CC2 | 9.5% (inactive)
C/C(=N\NC(=O)c1cc(Br)ccc1O)c1cccs1 | -5.5% (inactive)
O=C1CC(C2CCCO2)C(=O)N1c1ccccc1 (centres undefined) | -21.9% (inactive)
Oc1csc(Cc2nc(-c3ccc(-c4ccccc4)cc3)cs2)n1 | 3.4% (inactive)
C/C(=N\NC(=O)COc1ccccc1-c1ccccc1)c1ccc(O)cc1O | -14.4% (inactive)
COc1ccc(N2CCN(CCCNC(=O)Cn3c(=O)c4cccn4c4ccccc43)CC2)cc1 | 47.8% (inactive)
CCCC(=O)N(C1CC(C)C(C#N)(C#N)C1(C#N)C#N)N(C)C (centres undefined) | 85.4% (active)
CCS(=O)(=O)c1ccc(OC)c(N=Nc2ccc(O)c3ncccc23)c1 | 1.8% (inactive)

SMILES | inhibition
CC1Oc2ccccc2C=C1/C=N/NC(=O)c1ccncc1 (centres undefined) | 22.3% (inactive)
Cc1cccc(NS(=O)(=O)c2ccccc2)n1 | 12.4% (inactive)
CCCCN1C(=O)/C(=C/C=C2\N(C)c3ccccc3C2(C)C)SC1=S | 6.8% (inactive)
C(=C\c1ccccc1)/CSc1ccccn1 | -4.7% (inactive)
C/C(=N\NC(=O)c1ccccc1)c1cccc(Br)c1 | 21.6% (inactive)
COC(=O)CSc1nc2sc3c(c2c(=O)n1-c1ccc(OC)cc1)CCN(C)C3 | -14.3% (inactive)
CCOc1ccc(C(=O)C(CCC(CN(C)C)C(=O)c2ccc(OCC)cc2)CN(C)C)cc1 (centres undefined) | 15.2% (inactive)
Cn1c(CNC(=O)c2ccco2)nnc1SCC(=O)c1ccccc1 | 0.9% (inactive)
COc1ccc(C(=O)N/N=C/c2ccccn2)cc1OC | -42.3% (inactive)
COc1ccc(N)c2c1C(=O)c1ccccc1C2=O | 20.4% (inactive)
Cc1cccc(C(=O)OCC(=O)Nc2ccc(N3CCCCC3)cc2)c1O | -7.8% (inactive)
CC(=O)NC(Cc1cc(C)ccc1C)C(=O)N1CCN(C(=O)c2ccc([N+](=O)[O-])cc2)CC1 (centres undefined) | -2.4% (inactive)
Cc1cccc(CSc2ccc3nnc(-c4ccccn4)n3n2)c1 | 8.5% (inactive)
COc1ccccc1N1CCN(CC(=O)c2c(C)[nH]c3ccccc23)CC1 | -0.2% (inactive)
CCNC(=O)NC(=O)C(C)OC(=O)CCS(=O)(=O)c1ccc(C)cc1 (centres undefined) | -30.7% (inactive)
CCCNS(=O)(=O)c1ccc(OCC(=O)N2CCCC2)cc1 | -18.5% [at 20 µM] (inactive)
CC(CCc1ccc(O)cc1)NCCC(c1ccccc1)c1ccccc1 (centres undefined) | 42.6% (inactive)
O=C(COC(=O)c1c(F)cccc1F)NCCNC(=O)COC(=O)c1c(F)cccc1F | -58.8% (inactive)
CC(C)c1nc2sc3c(c2c(=O)n1N)CC(C)(C)OC3 | 13% (inactive)
CCOC(=O)Cc1[nH]nc2c1C(Cc1ccccc1)C(C#N)=C(N)O2 (centres undefined) | -4.1% (inactive)
O=C1COc2ccc(C(=O)CSc3nnc(NCc4ccccc4)s3)cc2N1 | 21.4% (inactive)
CC(C)Oc1cccc(C(=O)N/N=C/c2ccoc2)c1 | -11.1% (inactive)
CCN(CC)C(=O)Sc1cccc2cccnc12 | 19.2% (inactive)
COc1ccc(Cn2c(=O)c3[nH]cnc3n(-c3ccccc3C)c2=O)cc1 | -13.7% (inactive)

SMILES | inhibition
Cc1cc(C)cc(NC(=O)CSc2nnc(-c3cc(C)[nH]n3)n2N)c1 | -17.6% (inactive)
Cc1ccc(C(=O)Nc2nnc(-c3ccco3)o2)cc1C | 40.8% (inactive)
O=C(CNCCc1ccc(F)cc1)Nc1cc(F)ccc1F | -1.9% (inactive)
CC1(C)Cc2c(sc3ncn4nnnc4c23)CO1 | -7.5% (inactive)
CCNCc1cc(Cl)c(OCc2ccccc2)c(OCC)c1 | 12.3% (inactive)
CSC(=S)N/N=C(\C)c1ccc(Br)cc1 | 46.1% (inactive)
COc1ccc(OCc2nnc(SCC(=O)Nc3ccccc3C#N)o2)cc1 | -9.7% (inactive)
Cc1ccc(Nc2cc(C)nn2-c2nc(C)cc(C)n2)cc1 | 2% (inactive)
CCCN(CCC)S(=O)(=O)c1ccc(C(=O)Nc2nnc(-c3cc(OC)cc(OC)c3)o2)cc1 | -91.7% (inactive)
CNc1ncnc(Sc2ccc(Cl)cc2)c1[N+](=O)[O-] | 8.9% (inactive)
CC(CCc1ccccc1)NC(=O)c1cccc(F)c1 (centres undefined) | -19.3% [at 20 µM] (inactive)
S=C(NCCCc1ccccc1)NCc1ccccc1 | 7.2% (inactive)
Cc1ccc(-c2nnc(SCC(N)=O)n2C)cc1 | -13.4% [at 20 µM] (inactive)
CN(CC(=O)Nc1cccnc1)S(=O)(=O)c1cc(Cl)ccc1Cl | 4.2% (inactive)
COc1cccc(Cn2c(=O)c3[nH]cnc3n(-c3ccccc3C)c2=O)c1 | 7.3% (inactive)
COC(=O)c1cn(NC(=O)/C=C/c2cc(OC)ccc2OC)c(=O)c2ccccc12 | -8.8% (inactive)
Cc1ccc(N=Nc2cc(C)ccc2O)c(C)c1 | 19.5% (inactive)
N#CCCN(NC1=NS(=O)(=O)c2ccccc21)C(=O)c1ccccc1Br | 8.1% (inactive)
CCc1nc(N2CCN(C(C)=O)CC2)c2c3c(sc2n1)CC(C(C)(C)C)CC3 (centres undefined) | -42.9% [at 20 µM] (inactive)
COc1ccc(C)cc1NC(=O)CN(c1ccc(F)cc1)S(C)(=O)=O | -4.9% (inactive)
Cn1ccnc1SCc1nc2c(cnn2-c2ccccc2)c(=O)[nH]1 | -17.7% (inactive)
Cc1ccc(NC(=O)c2cc(N3C(=O)CCC3=O)ccc2N2CCOCC2)cc1 | -2.1% [at 20 µM] (inactive)
